# An excerpt weighted towards active compounds, which were near 4% of everything screened.
# TRHR enhancer-1 – allosteric enhancers of human TRH receptor; P34981; AID 493056; TRHR cells, fluo-8 calcium fluorescence, EC20 TRH enhancement; 360,000 compounds, 0.66% hits; enhancement, % at 2 µM; in the data active means enhancement above about 30%; further: 0% is about no effect
#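 TRHR-expressing cells loaded with fluo-8 calcium dye were read kinetically (ex 480/em 530) during compound addition, then stimulated with an EC20 of TRH (10 nM final). Enhancement of the Gq-mediated intracellular calcium response was scored.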
# D1 potentiator – enhances dopamine response at the human D1 receptor; potentiation, % at 10 µM; 360,000 compounds, 0.036% hits; P21728; HEK293 TREx D1 cells, calcium flux, dopamine EC20 potentiation; in the data active means potentiation above about 30%; further: 0% is about no effect
# Target sequence (P21728 whole entry, looked up): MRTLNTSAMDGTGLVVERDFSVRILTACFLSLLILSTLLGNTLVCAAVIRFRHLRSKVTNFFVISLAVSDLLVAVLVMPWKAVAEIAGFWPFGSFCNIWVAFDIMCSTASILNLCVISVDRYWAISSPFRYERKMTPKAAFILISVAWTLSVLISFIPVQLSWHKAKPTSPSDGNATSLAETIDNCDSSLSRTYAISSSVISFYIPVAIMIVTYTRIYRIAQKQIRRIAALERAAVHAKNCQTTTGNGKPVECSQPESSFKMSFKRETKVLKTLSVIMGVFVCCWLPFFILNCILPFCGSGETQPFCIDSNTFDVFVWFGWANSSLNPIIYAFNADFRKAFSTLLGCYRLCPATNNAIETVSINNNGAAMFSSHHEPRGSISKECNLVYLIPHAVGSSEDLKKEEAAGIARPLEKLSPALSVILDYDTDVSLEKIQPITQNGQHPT
# Glioma ERSR ind – induces the endoplasmic reticulum stress response in human glioma cells; U87-MG GRP78 promoter luciferase reporter, 16 h; Potency, µM, for inactives: at the top dose activation, hits mostly activators; 420,000 compounds, 0.02% hits; AID 602332; further: potency means the concentration at half of the fitted maximal effect; series mostly up to about 76 µM; % of control where 0% means no effect; nearly all actives have a fitted effect of over 35% in size
#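 ERSR induction read as luciferase luminescence (Bright-Glo, 10 min at room temperature) in stably transfected human U87-MG glioma cells exposed to compounds for 16 h, using GRP78 as sensor.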
# TRHR agonist-1 – TRH receptor (human) agonism; activation, % at 2 µM; AID 493084; P34981; TRHR cells, calcium flux fluo-8, FDSS agonist mode; 360,000 compounds, 0.18% hits; in the data active means activation above about 30%; further: 0% is about no effect
#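 TRHR-expressing cells loaded with fluo-8 calcium dye; 23 nL library compound pin-transferred, kinetic FDSS fluorescence (Ex 480/Em 530) recorded about 180 s for agonist-induced calcium release, before a 10 nM TRH EC20 addition for potentiator mode.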
# D1 antagonist – blocks dopamine activation of the human D1 receptor. P21728. HEK293 TREx D1 cells, calcium flux, dopamine EC80; active compounds read low. activity change, negative = inhibition, % at 10 µM. 360,000 compounds, 3.2% hits; in the data active means activity change below about -30%; further: on the % scale 0 is the no-effect control and ±100 the full control effect
#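 Tetracycline-induced HEK293 T-REx cells with force-coupled D1 receptor were loaded with a no-wash calcium dye. Compound was added after a 10 s baseline and read kinetically for 180 s; EC80 dopamine was then added and calcium flux followed another 180 s.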
# D1 ag – agonists of human D1 dopamine receptor; HEK293 T-REx D1 cells, calcium flux, agonist mode; activation, % at 2 µM; 360,000 compounds, 1% hits; AID 504660; in the data active means activation above about 30%; further: 0% is about no effect
#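 Inducible HEK293 T-REx D1 cells, force-coupled to calcium signalling, were plated at 4000 cells/well with tetracycline and held overnight at 30 C. After no-wash calcium dye loading, compound-evoked calcium rise over 180 s flagged agonists.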
# TRHR enhancer-2 – human TRH receptor allosteric enhancement confirmation; shares compounds with TRHR enhancer-1; TRH receptor cell assay, enhancer confirmation qHTS; activity change, negative = inhibition, % at 46.1 µM; 970 tested, under 10 active; AID 493076;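 further: compound effect scored on response to added TRH at EC20 of 10 nM; 0% is about no effect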
# TRHR agonist-2 – human TRH receptor agonism confirmation | shares compounds with TRHR enhancer-1 | Potency, µM (series often up to 46.1 µM), without a hit: at the highest dose activation, most hits filed as activators | 970 compounds, 8% hits | TRHR-expressing cells, agonist activation read-out | AID 493078; further: potency means the concentration at half of the fitted maximal effect; 0% is about no effect; nearly all actives have a fitted effect of over 75% in size
# Active calls of the source: *; ? = inconclusive; . = no result shown. Unless noted, the call rests on the fitted dose curve; in most records, active means well fitted curve in the direction sought with a large enough effect; inconclusive means small, poorly fitted or top-dose-only effect, or another doubt; inactive means no such curve, though single readings can be large; an effect the other way counts as inactive or inconclusive.
SMILES,TRHR enhancer-1,D1 potentiator,Glioma ERSR ind,TRHR agonist-1,D1 antagonist,D1 ag,TRHR enhancer-2,TRHR agonist-2
Cc1nc(-c2ccc(Cl)cc2)sc1CCNC(=O)Cc1ccc(F)cc1,3.5,-3.9,-1.2%,0.5,-0.8,12.1,.,.
CC(=O)Oc1c(Sc2ccccc2[N+](=O)[O-])c(C)nn1C(C)(C)C,57.8*,-0.1,-6.3%,-0.4,5.7,1.9,-7.3,?
COc1cc(C(=O)NC2CCCC2)c(Br)c(OC)c1OC,49.1*,-10.9,-1.6%,0.0,-8.6,0.5,-1.1,4.9%
O=C(Nc1nccs1)c1cn(-c2ccccc2)nc1-c1ccncc1,-6.5,-3.8,-3.3%,0.1,.,-1.7,.,.
O=C(N/N=C/c1coc2ccccc2c1=O)c1cccc([N+](=O)[O-])c1,61.3*,-7.5,-2.1%,0.3,-1.2,0.8,?,3.1%
O=C(CN1C(=O)NC2(CCCCC2)C1=O)N1CCc2ccccc2C1,2.3,-12.4,-1.0%,0.0,2.7,2.9,.,.
Nc1nonc1-n1nnc(C(=O)N/N=C/c2ccco2)c1-c1ccccc1,4.3,5.8,-4.5%,0.6,6.4,4.6,.,.

# Bioassay records deposited in PubChem BioAssay by National Center for Advancing Translational Sciences (NCATS).
